Consider 39 compounds from PubChem BioAssay (NCI).

This is part of a sample that, as a whole, favours compounds with a hit. Of some 83,000 tested, about 20% had one in any assay.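 Compound tested at a single concentration for 48 hours in 96-well plates; a percent growth value below 10 was scored as active.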 Values without a mark were called inactive. Active and inactive are the calls of the source.

One test relates to NCI-H522 lung. The test can be described thus: NCI-60 one-dose screen, 48 h (100 = growth as untreated, 0 = no growth, -100 = all killed). Conditions: 10 µM unless noted.
For the compound `CCCCCCNc1cc(C)nc2ccc(OC)cc12`, the growth is 63.9%.
The same measure, in the same setting: the result for `Cc1ccc(C)c2c1C(=O)OC2=O` reads 80.8%; that for `CCN(CC)CCCNC(=O)c1ccc(N)cc1O`, 96.6%.
Still for that read-out and setting: next, `O=[N+]([O-])c1ccc(-c2cc3c(Nc4ccc(OCc5cccc(Cl)c5)c(Cl)c4)ncnc3s2)cc1`: 49.9%; `COC(=O)Nc1nc2ccc(C(=O)C3CC3)cc2[nH]1`: -37.6% (active).
Same read-out and setting: next, `CCOC(=O)C(O)C(O)(c1ccccc1)c1ccccc1` (configuration not stated): 92.8%.
Take `N#Cc1cnn2c(-c3ccc(Cl)cc3)nc(NC3CC3)nc12`: the growth is 90.6%.
On the same count and under the same terms, the result for `O=C(C[C@@]1(O)C(=O)Nc2c(Cl)ccc(Cl)c21)c1ccc(C2CC2)cc1` reads 19.4%; that for `CN(CCC(=O)/C(=C\c1ccccc1)c1ccc(Cl)cc1)Cc1ccccc1`, -45.9% (active).
`CC1=NN(c2cccc(Cl)c2)C(=O)/C1=C\c1cn(CC(O)CN2CCCCC2)c2ccccc12` (configuration not stated): the growth is 71.9%.
The same measure, in the same setting: next, `O=C(NCOC(O)C(Cl)(Cl)Cl)NCOC(O)C(Cl)(Cl)Cl` (configuration not stated): 82.8%.
The same measure, in the same setting: next, `Cc1nn(-c2ccccc2)c2c1C(c1ccc([N+](=O)[O-])cc1)C(C#N)=C(N)O2` (configuration not stated): 97.5%.
In the case of `O=[N+]([O-])c1ccccc1C(O)Cc1ccc2ccccc2n1` (configuration not stated), the growth was 101%.
On the same count and under the same terms, the result for `N#Cc1cnn2c(-c3ccc(Cl)cc3)nc(NCCc3ccccc3)nc12` reads 74.4%.
Same read-out and setting: next, `CCOC(=O)C(=CNc1ccccc1[N+](=O)[O-])C(=O)OCC`: 89.5%; `Cc1ccc(NSc2ccccc2[N+](=O)[O-])cc1`: 12.7%; `CN(C)CCC(O)(Cc1ccccc1)c1ccccc1` (configuration not stated): 116%.
Consider `CCOc1cc(N)ccc1C(=O)NCCCN(CC)CC`, for which the growth was 98.2%.
Regarding `COc1ccc(-c2nnc(SCC(=O)NC3=NN=C(c4ccccc4)CS3)o2)cc1`, the growth is 93.3%.
Same read-out and setting: next, `C#C[C@]1(O)CC[C@H]2[C@@H]3CC=C4c5sc(N=C(N)N)nc5CC[C@]4(C)[C@H]3CC[C@@]21C`: -24.1% (active).
Same read-out and setting: the result for `CCCCCCCCN(CCCCCCCC)C(=N)c1ccnc2ccccc12` reads -74.7% (active); that for `COc1cc(-c2ccc(N=Nc3c(O)c(C(=O)Nc4ccccc4OC)cc4ccccc34)c(OC)c2)ccc1N=Nc1c(O)c(C(=O)Nc2ccccc2OC)cc2ccccc12`, 90.4%; that for `O=C1c2ccccc2C2(c3ccc(O)cc3)c3ccccc3Oc3cccc1c32` (configuration not stated), 48.6%.
On the same count and under the same terms, the result for `Cc1c(Cl)cccc1NS(=O)(=O)c1ccccc1` reads 98.4%; that for `CN(C)c1cnccn1`, 45.9%.
Turning to `Fc1ccc(Nc2nc3nonc3nc2Nc2ccc(F)cc2)cc1`, the growth was -23.9% (active).
The same measure, in the same setting: the result for `Cc1nc2ccccc2c(/C=C/c2ccc(Cl)cc2)c1C(=O)/C=C/c1ccc(Cl)cc1` reads -14.6% (active); that for `Fc1ccc(Nc2nc(Nc3ccc(-c4nc5ccccc5[nH]4)cc3)c3cn[nH]c3n2)cc1`, 65.9%.
With `Nc1ccc(-c2cc3c(Nc4ccc(OCc5cccc(F)c5)c(Cl)c4)ncnc3s2)cc1`, the growth was 13.1%.
On to `O=[N+]([O-])c1ccc(-c2cc3c(Nc4ccc(Cl)c(C(F)(F)F)c4)ncnc3s2)cc1`, for which the growth was -1.24% (active).
Regarding `O=[N+]([O-])c1ccc(-c2cc3c(Nc4ccc(Sc5nc6ccccc6s5)c(Cl)c4)ncnc3s2)cc1`, the growth was 30%.
On the same count and under the same terms, the result for `CCOC(=O)N1CCc2c(sc3c2C(=O)N[C@H](c2ccc(OC)cc2)N3)C1` reads 76%.
The same measure, in the same setting: next, `Cc1cn(C2CCCCC2)c(=O)[nH]c1=O`: 97.8%; `Cc1csc(NC(=O)c2sc3nc(-c4cccs4)ccc3c2N)n1`: 82.3%; `Clc1ccc(-c2nc(NCCc3ccccc3)nc3c(NCCc4ccccc4)cnn23)cc1`: 63%.
The same measure, in the same setting: the result for `Cc1nc(C)c(-c2nn3c(-c4cccc(F)c4)nnc3s2)s1` reads 77.6%; that for `COc1ccc(-c2nnc(-c3ccc4c(c3)nc(-c3ccccc3)n4C3CCCCC3)o2)cc1`, 17.6%.
Take `Cc1cc2c(F)c(Oc3ncnc(Nc4ccc(N5C[C@@H](C)N[C@@H](C)C5)cc4)c3C#N)cc(F)c2[nH]1`: the growth was -21.8% (active).
`CCN(CC)CCCNC(=O)c1ccc(N)cc1`: the growth was 101%.

The next test has as its system A549/ATCC NSCLC. The description is as above. Particulars: 10 µM unless noted.
`CCCCCCNc1cc(C)nc2ccc(OC)cc12`: the growth is 64.3%.
For `Cc1ccc(C)c2c1C(=O)OC2=O`, the growth was 99.4%.
The same measure, in the same setting: the result for `CCN(CC)CCCNC(=O)c1ccc(N)cc1O` reads 103%; that for `O=[N+]([O-])c1ccc(-c2cc3c(Nc4ccc(OCc5cccc(Cl)c5)c(Cl)c4)ncnc3s2)cc1`, 29.4%; that for `CCOC(=O)C(O)C(O)(c1ccccc1)c1ccccc1` (configuration not stated), 95.6%.
The same measure, in the same setting: next, `N#Cc1cnn2c(-c3ccc(Cl)cc3)nc(NC3CC3)nc12`: 84.4%; `O=C(C[C@@]1(O)C(=O)Nc2c(Cl)ccc(Cl)c21)c1ccc(C2CC2)cc1`: 38.1%.
`CN(CCC(=O)/C(=C\c1ccccc1)c1ccc(Cl)cc1)Cc1ccccc1`: the growth is 85.9%.
The same measure, in the same setting: next, `CC1=NN(c2cccc(Cl)c2)C(=O)/C1=C\c1cn(CC(O)CN2CCCCC2)c2ccccc12` (configuration not stated): 95.2%.
On to `O=C(NCOC(O)C(Cl)(Cl)Cl)NCOC(O)C(Cl)(Cl)Cl` (configuration not stated), for which the growth is 97.5%.
Same read-out and setting: the result for `Cc1nn(-c2ccccc2)c2c1C(c1ccc([N+](=O)[O-])cc1)C(C#N)=C(N)O2` (configuration not stated) reads 102%.
The same measure, in the same setting: next, `O=[N+]([O-])c1ccccc1C(O)Cc1ccc2ccccc2n1` (configuration not stated): 97.4%; `N#Cc1cnn2c(-c3ccc(Cl)cc3)nc(NCCc3ccccc3)nc12`: 93.3%.
The same measure, in the same setting: the result for `CCOC(=O)C(=CNc1ccccc1[N+](=O)[O-])C(=O)OCC` reads 88.5%; that for `Cc1ccc(NSc2ccccc2[N+](=O)[O-])cc1`, 20.5%.
Regarding `CN(C)CCC(O)(Cc1ccccc1)c1ccccc1` (configuration not stated), the growth was 106%.
`CCOc1cc(N)ccc1C(=O)NCCCN(CC)CC`: the growth is 104%.
The same measure, in the same setting: next, `COc1ccc(-c2nnc(SCC(=O)NC3=NN=C(c4ccccc4)CS3)o2)cc1`: 74.7%; `C#C[C@]1(O)CC[C@H]2[C@@H]3CC=C4c5sc(N=C(N)N)nc5CC[C@]4(C)[C@H]3CC[C@@]21C`: -13.1% (active); `CCCCCCCCN(CCCCCCCC)C(=N)c1ccnc2ccccc12`: -82.5% (active).
As to `COc1cc(-c2ccc(N=Nc3c(O)c(C(=O)Nc4ccccc4OC)cc4ccccc34)c(OC)c2)ccc1N=Nc1c(O)c(C(=O)Nc2ccccc2OC)cc2ccccc12`, the growth was 95.6%.
For the compound `O=C1c2ccccc2C2(c3ccc(O)cc3)c3ccccc3Oc3cccc1c32` (configuration not stated), the growth was 29%.
Same read-out and setting: next, `Cc1c(Cl)cccc1NS(=O)(=O)c1ccccc1`: 104%; `CN(C)c1cnccn1`: 91.3%.
On the same count and under the same terms, the result for `Fc1ccc(Nc2nc3nonc3nc2Nc2ccc(F)cc2)cc1` reads 6.26% (active); that for `Cc1nc2ccccc2c(/C=C/c2ccc(Cl)cc2)c1C(=O)/C=C/c1ccc(Cl)cc1`, 56.9%; that for `Fc1ccc(Nc2nc(Nc3ccc(-c4nc5ccccc5[nH]4)cc3)c3cn[nH]c3n2)cc1`, 73.1%.
Same read-out and setting: the result for `Nc1ccc(-c2cc3c(Nc4ccc(OCc5cccc(F)c5)c(Cl)c4)ncnc3s2)cc1` reads 21.2%; that for `O=[N+]([O-])c1ccc(-c2cc3c(Nc4ccc(Cl)c(C(F)(F)F)c4)ncnc3s2)cc1`, 10.1%; that for `O=[N+]([O-])c1ccc(-c2cc3c(Nc4ccc(Sc5nc6ccccc6s5)c(Cl)c4)ncnc3s2)cc1`, 18.5%.
As to `CCOC(=O)N1CCc2c(sc3c2C(=O)N[C@H](c2ccc(OC)cc2)N3)C1`, the growth is 85.4%.
Still for that read-out and setting: the result for `Cc1cn(C2CCCCC2)c(=O)[nH]c1=O` reads 101%; that for `Cc1csc(NC(=O)c2sc3nc(-c4cccs4)ccc3c2N)n1`, 94.7%.
The same measure, in the same setting: next, `Clc1ccc(-c2nc(NCCc3ccccc3)nc3c(NCCc4ccccc4)cnn23)cc1`: 9.98% (active).
On the same count and under the same terms, next, `Cc1nc(C)c(-c2nn3c(-c4cccc(F)c4)nnc3s2)s1`: 87%; `COc1ccc(-c2nnc(-c3ccc4c(c3)nc(-c3ccccc3)n4C3CCCCC3)o2)cc1`: 50.3%; `Cc1cc2c(F)c(Oc3ncnc(Nc4ccc(N5C[C@@H](C)N[C@@H](C)C5)cc4)c3C#N)cc(F)c2[nH]1`: 13.7%.
Consider `CCN(CC)CCCNC(=O)c1ccc(N)cc1`, for which the growth is 105%.
